Experimental data as given in article PMC3218832.

Key:
Assay in all cases: protein binding microarray; high values mean tight binding
Settings in all cases: dsDNA, one strand shown
RELARELA (p65 homodimer) = RELARELA (p65 homodimer) (Homo sapiens, UniProt Q04206 1-307)
p50p50 homodimer = p50p50 homodimer (Homo sapiens, UniProt P19838 7-356)
p52p52 homodimer = target: T1, p52p52 homodimer (Homo sapiens, UniProt Q00653 4-332)
T1 sequence: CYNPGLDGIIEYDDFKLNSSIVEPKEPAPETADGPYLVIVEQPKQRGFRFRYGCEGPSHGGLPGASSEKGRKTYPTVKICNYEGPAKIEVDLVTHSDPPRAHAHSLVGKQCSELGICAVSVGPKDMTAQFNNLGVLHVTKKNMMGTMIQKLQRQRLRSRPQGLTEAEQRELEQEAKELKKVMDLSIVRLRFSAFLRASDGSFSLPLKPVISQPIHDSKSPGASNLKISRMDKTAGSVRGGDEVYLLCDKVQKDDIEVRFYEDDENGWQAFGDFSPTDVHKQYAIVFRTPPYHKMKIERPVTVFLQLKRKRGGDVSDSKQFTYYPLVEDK

[1] = target: RELA (p65) subunit of heterodimer;p50 subunit (Homo sapiens;Homo sapiens, UniProt Q04206;P19838 1-307;7-356)
[2] = target: RELA (p65) subunit of heterodimer;p52 subunit (Homo sapiens;Homo sapiens, UniProt Q04206;Q00653 1-307;4-332)
RELB subunit;p50 subunit = RELB subunit;p50 subunit (Homo sapiens;Homo sapiens, UniProt Q01201;P19838 120-401;7-356)
RELB subunit;p52 subunit = target: T2, RELB subunit;p52 subunit (Homo sapiens;Homo sapiens, UniProt Q01201;Q00653 120-401;4-332)
T2 sequence 1: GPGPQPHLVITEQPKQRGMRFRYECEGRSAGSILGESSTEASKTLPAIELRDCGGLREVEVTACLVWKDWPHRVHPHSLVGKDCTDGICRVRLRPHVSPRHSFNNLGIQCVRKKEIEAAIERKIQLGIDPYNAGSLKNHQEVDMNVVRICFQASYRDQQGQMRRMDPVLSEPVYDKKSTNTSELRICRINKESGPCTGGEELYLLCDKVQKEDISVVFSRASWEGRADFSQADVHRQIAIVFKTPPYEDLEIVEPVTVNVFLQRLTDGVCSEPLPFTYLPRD
T2 sequence 2: T1 sequence

[3] = target: C-Rel subunit;p50 subunit (Homo sapiens;Homo sapiens, UniProt Q04864;P19838 1-285;7-356)
[4] = target: T3, C-Rel subunit;p52 subunit (Homo sapiens;Homo sapiens, UniProt Q04864;Q00653 1-285;4-332)
T3 sequence 1: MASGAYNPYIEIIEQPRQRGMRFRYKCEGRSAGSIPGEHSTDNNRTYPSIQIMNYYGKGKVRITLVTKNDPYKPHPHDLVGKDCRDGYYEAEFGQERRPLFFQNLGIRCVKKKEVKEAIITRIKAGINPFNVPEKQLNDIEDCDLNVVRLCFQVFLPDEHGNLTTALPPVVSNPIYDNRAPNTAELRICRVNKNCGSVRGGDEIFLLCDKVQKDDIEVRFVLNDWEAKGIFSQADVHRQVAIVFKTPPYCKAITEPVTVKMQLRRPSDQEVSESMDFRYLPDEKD
T3 sequence 2: T1 sequence

Chain of p50p50 homodimer (P19838 7-356): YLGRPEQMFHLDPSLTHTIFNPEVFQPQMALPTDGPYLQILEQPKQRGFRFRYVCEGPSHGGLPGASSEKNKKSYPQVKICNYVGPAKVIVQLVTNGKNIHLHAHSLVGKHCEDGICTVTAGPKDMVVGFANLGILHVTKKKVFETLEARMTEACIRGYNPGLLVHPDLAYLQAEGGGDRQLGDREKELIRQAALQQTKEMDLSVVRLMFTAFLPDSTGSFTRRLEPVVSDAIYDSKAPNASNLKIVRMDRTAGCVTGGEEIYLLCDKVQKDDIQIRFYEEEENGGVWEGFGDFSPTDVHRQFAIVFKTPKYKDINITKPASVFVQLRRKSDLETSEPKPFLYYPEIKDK
Chain of RELA (p65) subunit of heterodimer;p50 subunit (Q04206 1-307, chain 1 of 2): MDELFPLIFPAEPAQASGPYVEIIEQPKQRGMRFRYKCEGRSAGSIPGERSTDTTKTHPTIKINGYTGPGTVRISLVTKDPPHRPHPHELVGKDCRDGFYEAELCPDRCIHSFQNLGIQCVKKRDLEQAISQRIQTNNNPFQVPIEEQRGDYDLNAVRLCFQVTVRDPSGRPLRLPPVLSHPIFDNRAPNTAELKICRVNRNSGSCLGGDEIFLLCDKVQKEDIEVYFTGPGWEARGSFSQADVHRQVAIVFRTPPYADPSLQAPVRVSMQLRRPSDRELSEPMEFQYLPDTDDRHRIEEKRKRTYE
Chain of RELA (p65) subunit of heterodimer;p50 subunit (P19838 7-356, chain 2 of 2): as the sequence (P19838 7-356) above
Chain of RELARELA (p65 homodimer) (Q04206 1-307): as the sequence (Q04206 1-307, chain 1 of 2) above

Sequence	binding signal (RELARELA (p65 homodimer)) [z-score]	binding signal (p50p50 homodimer) [z-score]	binding signal (p52p52 homodimer) [z-score]	binding signal [1] [z-score]	binding signal [2] [z-score]	binding signal (RELB subunit;p50 subunit) [z-score]	binding signal (RELB subunit;p52 subunit) [z-score]	binding signal [3] [z-score]	binding signal [4] [z-score]
CGATGCTCCCC	0.0266	-0.0437	-0.125	-0.0461	-0.196	0.111	0.0431	0.0174	-0.273
GGAGGGTCCCT	-0.115	0.371	0.534	0.933	0.819	0.287	0.448	0.496	0.547
GGAGTCACCCT	-0.674	-0.676	-0.345	-0.224	-0.5	-0.378	-0.661	-0.396	-0.585
CGAGTCCCCCT	-0.0442	1.47	1.11	1.66	1.39	1.68	2.08	1.47	1.15
AAAGAGACCCT	-1.1	-0.515	-0.457	-0.679	-0.542	-0.626	-0.766	-1.12	-0.688
CGGAAAACCCC	3.69	1.19	2.57	2.32	2.28	1.23	2.18	2.07	3.23
CAATACGCCCC	0.0573	0.196	0.145	0.039	0.0537	0.204	0.503	0.297	0.13
GAGGGTTCCCT	-0.44	-0.133	-0.121	-0.238	-0.0267	-0.011	0.0453	-0.173	-0.0776
GAGTGTACCCC	0.11	-0.176	-0.057	0.0359	0.0373	0.15	0.337	0.0895	0.24
AAATTGCTCCT	-0.35	-1.61	-0.602	-0.644	-0.813	-0.967	-0.7	-1.33	-0.903
GGATGCATCCC	-0.168	-0.953	-0.436	-0.723	-0.685	-0.7	-0.821	-1.05	-0.672
GAGTACACCCT	-0.136	-0.892	-0.573	-0.83	-0.569	-0.614	-0.527	-0.745	-0.376
CAGAGACCCCC	-1.05	0.706	0.0929	0.407	0.302	0.373	0.502	0.323	0.174
GAGTTAATCCC	0.0777	-0.527	-0.147	-0.451	-0.217	-0.125	-0.157	-0.186	-0.227
GAATACTCCCC	0.403	0.933	0.502	0.707	0.752	0.8	0.628	0.806	0.479
GGAATGGTCCT	0.313	-1.37	-0.493	-0.849	-0.627	-0.903	-0.612	-0.89	-0.524
AAGTGGGTCCC	-0.651	-0.324	-0.0356	-0.468	-0.433	-0.00499	-0.124	-0.493	-0.609
GAGAAAGTCCC	1.97	1.14	1.91	1.51	1.47	1.81	1.7	1.39	1.69
CGAGGCATCCC	-0.716	-1.34	-0.635	-1.05	-0.831	-0.973	-0.906	-1.02	-0.807
GGATTTTCCCC	3.79	1.16	2.75	2.27	2.49	2.15	2.39	1.94	2.19

Sequence	binding signal (RELARELA (p65 homodimer)) [z-score]	binding signal (p50p50 homodimer) [z-score]	binding signal (p52p52 homodimer) [z-score]	binding signal [1] [z-score]	binding signal [2] [z-score]	binding signal (RELB subunit;p50 subunit) [z-score]	binding signal (RELB subunit;p52 subunit) [z-score]	binding signal [3] [z-score]	binding signal [4] [z-score]
AAAATCTTCCC	1.32	0.807	0.256	0.764	0.419	0.54	0.162	1.06	0.488
CAGAGCACCCT	-0.924	-0.392	-0.306	-0.624	-0.75	-0.474	-0.444	-1.15	-0.736
GAATTCACCCC	0.545	0.437	0.192	0.892	0.806	0.49	0.753	0.643	0.698
GAAGTGGCCCC	-1.02	-0.225	-0.401	-0.503	-0.265	-0.183	-0.112	-0.347	-0.316
AGATATTCCCC	1.8	1.31	2.2	2.03	1.99	1.8	1.96	1.64	1.71
AAGAACACCCC	-0.22	0.317	0.0847	0.107	0.232	0.176	0.504	0.232	0.274
GGAGTGACCCC	-0.389	-0.505	-0.461	-0.353	-0.178	-0.399	-0.304	-0.367	-0.254
GAATTGTTCCT	0.0616	-1.38	-0.497	-0.672	-0.721	-1.09	-0.587	-0.937	-0.574
CAATGACCCCC	-0.602	0.342	0.0634	0.0857	0.113	0.27	0.286	-0.0621	-0.0557
AGATTATCCCT	0.0615	0.543	0.486	0.262	0.522	0.325	0.392	0.0293	0.0511
CAATAGCCCCT	-0.581	1.17	0.673	0.506	0.808	0.574	0.89	0.189	0.555
CAATGTTCCCT	0.185	0.396	0.137	-0.019	-0.0733	0.0726	0.0791	0.0457	-0.175
GGATTCCCCCT	2.01	1.46	2.93	2.64	2.73	2.83	2.57	2.03	2.78
AAGAGAGCCCC	-0.68	0.339	0.122	0.109	-0.015	-0.0342	-0.125	0.0932	0.00397
GAAGAATCCCC	1.11	1.36	2.18	2.18	1.83	2.29	1.85	1.56	1.53
GAGATTGCCCC	0.817	0.318	0.0909	0.951	0.468	0.435	0.366	1.1	0.621
GGGTTCCTCCT	-0.196	-1.42	-0.584	-0.636	-0.6	-0.937	-0.638	-0.934	-0.467
AGGGTGGTCCC	-0.0899	0.541	0.435	0.249	0.357	0.251	0.266	0.364	0.427
AGGGATCTCCC	1.05	0.595	2.05	1.2	1.32	1.27	1.12	0.678	1.36
GAAGAGTTCCC	0.742	0.281	-0.0634	0.27	0.0483	0.132	-0.0744	0.46	0.057

Sequence	binding signal (RELARELA (p65 homodimer)) [z-score]	binding signal (p50p50 homodimer) [z-score]	binding signal (p52p52 homodimer) [z-score]	binding signal [1] [z-score]	binding signal [2] [z-score]	binding signal (RELB subunit;p50 subunit) [z-score]	binding signal (RELB subunit;p52 subunit) [z-score]	binding signal [3] [z-score]	binding signal [4] [z-score]
CGGAAATCCCT	2.44	1.09	1.3	1.35	1.25	0.939	1.47	1.21	1.56
AAGTTAGTCCT	-0.0878	-1.56	-0.552	-1.02	-0.842	-1.03	-0.752	-1	-0.837
GGAAACCTCCT	0.339	-1.26	-0.526	-0.425	-0.573	-1.02	-0.75	-0.436	-0.293
GGAATGATCCC	-0.0862	-0.737	-0.387	-0.382	-0.396	-0.763	-0.764	-0.432	-0.264
CAAAGAACCCT	-0.87	-0.409	-0.354	-0.631	-0.614	-0.682	-0.58	-0.78	-0.544
CGGGGACCCCT	-0.0408	0.724	0.639	0.43	0.693	0.578	0.906	0.478	-0.0336
AAGGGAATCCC	2.03	0.857	2.29	1.16	1.75	1.21	1.57	1.02	1.92
GAGAGACTCCT	-0.455	-2.14	-0.793	-1.01	-1.21	-1.19	-1.24	-1.58	-1.02
AAATATCTCCC	0.144	0.445	0.105	0.12	-0.105	0.365	0.153	-0.0256	-0.0762
GAGTAATTCCT	0.42	-1	-0.525	-0.42	-0.441	-0.739	-0.87	-0.18	-0.195
CGGTGGTTCCT	0.0744	0.731	1.05	0.41	0.701	0.293	0.552	-0.0201	0.719
CAATTACCCCT	0.378	1.06	0.863	0.727	1.01	0.941	1.38	0.652	0.899
GGGTGGCCCCC	-0.733	0.527	0.796	0.639	0.996	0.399	0.74	0.773	0.833
GAATATCCCCC	0.817	1.35	1.71	1.94	1.64	1.97	1.9	1.33	1.58
CAGTGACCCCT	-0.538	-0.115	-0.0283	-0.321	-0.373	-0.303	-0.116	-0.672	-0.427
CGAAAGTTCCT	0.451	-0.747	-0.53	-0.689	-0.651	-0.963	-0.709	-0.537	-0.406
AAGGATATCCT	-0.125	-1.04	-0.548	-0.853	-0.906	-0.945	-0.859	-1.41	-0.843
CGGATGGCCCT	-1	-1.09	-0.625	-0.472	-0.684	-0.367	-0.331	-0.715	-0.706
AGGTTTTCCCC	3.11	1.14	3.16	2.17	2.48	2.01	2.3	1.8	2.63
AGGTATTTCCC	2.88	0.816	2.74	1.5	2.11	1.27	1.85	1.43	2.34
